Screening data (PubChem BioAssay)
Rows were chosen to be rich in hits. Some 28% of all compounds tested hit in one or more screens of this group.
hDAT+cocaine = human DAT dopamine uptake with cocaine, either direction; Q01959; LLC-PK1 hDAT cells, [14C]-dopamine uptake with cocaine IC80; actives deviate in either direction; B-score at 10 µM; 1.3% of 110,000 active; AID 449768;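 active means Z score or B-score, a plate-position-corrected score, falls beyond the plate's 99.7% confidence bounds, in either direction; inactive means both scores lie inside the 99.7% bounds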;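 further: scored against the spread of the other compound wells on the same plate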
CYP2C9 inh = human CYP2C9 inhibition | AID 777 | inhibition, % at 5 µM | CYP2C9 Supersomes, luciferin-H conversion, luminescence | 20% of 96,000 active;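 active means blocking of liver enzyme CYP2C9 beyond about 50% at 5 µM, limit read from the data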
Target sequence (P11712 whole entry, looked up): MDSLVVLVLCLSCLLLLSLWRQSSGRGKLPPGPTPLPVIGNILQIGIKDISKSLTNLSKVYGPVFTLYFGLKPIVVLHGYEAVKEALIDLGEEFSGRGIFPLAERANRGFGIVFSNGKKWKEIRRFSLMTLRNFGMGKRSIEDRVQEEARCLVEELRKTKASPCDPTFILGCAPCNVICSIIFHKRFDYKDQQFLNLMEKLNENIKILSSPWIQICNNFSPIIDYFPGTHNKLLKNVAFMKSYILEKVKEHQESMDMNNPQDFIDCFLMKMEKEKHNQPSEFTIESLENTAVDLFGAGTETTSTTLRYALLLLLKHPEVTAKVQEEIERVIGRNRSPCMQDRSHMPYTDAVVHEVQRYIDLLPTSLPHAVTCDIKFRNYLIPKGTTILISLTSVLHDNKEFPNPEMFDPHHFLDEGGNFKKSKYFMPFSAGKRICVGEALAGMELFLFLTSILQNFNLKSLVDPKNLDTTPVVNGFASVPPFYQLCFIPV
D1 allo mod = allosterically modulates the human D1 dopamine receptor | B-score at 10 µM | HEK293 D1, CRE-luciferase, dopamine EC30 potentiation; actives deviate in either direction | 5.9% of 58,000 active | P21728;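 active means luminescence count or its row- and column-corrected plate score outside the 99.7% band of the plate's sample wells, on either side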
CYP2C9 activ = activators of human CYP2C9. recombinant CYP2C9, luciferin-H conversion, luminescence; hits give high values; factor 1 = untreated enzyme, 0 = blocked. activation factor at 5 µM. 1.4% of 96,000 active. AID 1024;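 active means activation factor of 2 or more for CYP2C9 at a 5 µM dose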;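 further: 0 = sulfaphenazole-blocked wells and 1 = vehicle-only wells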
CYP2C19 activ = increases human CYP2C19 enzyme activity; P33261; recombinant CYP2C19, luciferin-H EGE luminescence; hits give high values; 0 = fully inhibited enzyme, 1 = untreated enzyme; activation factor at 5 µM; 96,000 tested, under 10 active; AID 1025;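 active means activation factor of at least 2 at 5 µM in the primary screen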;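 further: 0 = wells with 2.5 mM tranylcypromine and 1 = vehicle-only wells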
CYP2C19 inhib = blocks human cytochrome P450 2C19; inhibition, % at 5 µM; CYP2C19 Supersomes, luciferin-H EGE luminescence, 30 min; 21% of 96,000 active; P33261;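 active means CYP2C19 inhibition above a set limit at 5 µM in the primary screen, cut at about 50% in these data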;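 further: plate controls were negative control wells for no effect and 2.5 mM tranylcypromine positive control for full effect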
An asterisk follows results filed as active; · = no result shown.

SMILES | hDAT+cocaine | CYP2C9 inh | D1 allo mod | CYP2C9 activ | CYP2C19 activ | CYP2C19 inhib
COc1ccc(OC)c(N(CC(=O)Nc2cccnc2)S(C)(=O)=O)c1 | 0.063 | 32.6 | · | 0.7 | 0.4 | 55.7*
CN(C)/C=N/c1cc(=O)n(C)c(=O)n1Cc1ccccc1 | 0.0101 | · | · | · | · | ·
CC(C)(Oc1ccc(Cl)cc1)C(=O)Nc1cccnc1 | 0.795 | 25.4 | · | 0.7 | 0.5 | 52.1*
CCN(CC)CCNC(=O)c1ccc(CS(=O)(=O)c2ccc(Br)cc2)o1 | -0.928 | · | -0.0532 | · | · | ·
CCOc1cc(C)c(Cl)cc1S(=O)(=O)NCc1ccco1 | -0.0439 | -103.3 | -1.21 | 2* | 0.8 | 16.4
COc1cccc(/C(O)=C2/C(=O)C(=O)N(Cc3cccnc3)C2c2ccco2)c1 (stereo not drawn) | -0.0449 | 88.8* | · | 0.1 | 0.9 | 13.8
O=C(CC1(O)C(=O)Nc2ccccc21)c1cccnc1 (stereo not drawn) | -0.431 | -0.1 | -0.0933 | 1 | 1 | -0.4
C=CCn1c(-c2ccoc2)n[nH]c1=S | 0.102 | -10.4 | -0.322 | 1.1 | 1 | 4.6
CCOC(=O)c1cnc2c(C(F)(F)F)cccc2c1N1CCOCC1 | -0.0129 | 49.6 | 1.32 | 0.5 | 0.3 | 68.3*
Cc1oc(/C=N/NC(=O)CN(c2ccccc2Br)S(C)(=O)=O)cc1Br | -1.36 | · | · | · | · | ·
COc1ccccc1N1CCN(S(C)(=O)=O)CC1 | -0.444 | 1.7 | · | 1 | 0.8 | 18.8
COC(=O)C[C@](O)(CCCC(C)(C)O)C(=O)O[C@@H]1C(OC)=C[C@]23CCCN2CCc2cc4c(cc2[C@H]13)OCO4 | -0.235 | · | · | · | · | ·
C=CCn1c(SCC(=O)c2ccc(Br)cc2)nnc1C(CC(C)C)NC(=O)c1cccs1 (stereo not drawn) | -0.315 | -6.2 | · | 1.1 | 0.8 | 18.5
Cc1onc(-c2ccccc2Cl)c1C(=O)OCC(=O)Nc1ccc2c(c1)OCO2 | -1.06 | 87.6* | 0.437 | 0.1 | 0 | 99.2*
NCCCC[C@H]1CNC(=S)N1CCc1cccc(F)c1 | 0.285 | · | · | · | · | ·
COc1ccc(Oc2coc3c(CN4CCOCC4)c(O)ccc3c2=O)cc1 | -7.38* | -5.2 | · | 1.1 | 0.9 | 6.0
CS(=O)(=O)N(CC(=O)N1CCCCCC1)c1cccc(Br)c1 | -1.34 | 40.7 | -0.776 | 0.6 | 0.2 | 76.6*
CCO[C@H]1OC(C(=O)N2CCOCC2)=C[C@@H](c2ccc(Br)cc2)[C@@H]1CCCO | -0.399 | · | · | · | · | ·
O=C(NCC(c1cccnc1)N1CCN(c2ccc(F)cc2)CC1)c1ccco1 (stereo not drawn) | -0.739 | · | · | · | · | ·
CCOC(=O)CSc1nc2cc(C)ccc2cc1C#N | -0.00275 | -5.4 | -1.01 | 1.1 | 1.1 | -9.0
Nc1cc(N)nc(SCC(=O)Nc2ccc(Br)cc2Cl)n1 | 0.36 | 55.5* | 0.485 | 0.4 | 0.3 | 74.1*
CC(=O)NC(CC(=O)Nc1ccc(S(=O)(=O)N2CCCC2)cc1)c1ccccc1 (stereo not drawn) | -1.54 | 52.4* | 0.351 | 0.5 | 0.9 | 12.1
CCOc1ccc2[nH]c(=O)c(CN(CCc3ccccc3)C(=O)c3cnccn3)cc2c1 | -1.2 | 40.5 | 0.953 | 0.6 | 0.5 | 51.4*
CC(=O)O/N=C(/C)c1ncc(C(F)(F)F)cc1N1CCOCC1 | -2.07 | 14.7 | · | 0.9 | 0.9 | 7.6
Cc1cc(Nc2ccccc2)n(CCO)n1 | -0.074 | 16.6 | · | 0.8 | 0.9 | 5.6
COCCn1nnnc1C(c1ccccc1)N1CCN(Cc2ccc3c(c2)OCO3)CC1 (stereo not drawn) | -0.00948 | 0.2 | 0.0732 | 1 | 0.8 | 18.1
Cc1nn(C)cc1CN(C)C(=O)c1sc2cccc(Cl)c2c1Cl | 0.00774 | -98.2 | 0.882 | 2* | 0 | 96.6*
c1ccc(Cc2nc3ccccc3o2)cc1 | -0.0606 | 4.1 | · | 1 | 0.7 | 34.0
O=c1[nH]c2ccccc2c(O)c1O | -0.282 | · | · | · | · | ·
